# Out of some 310,000 compounds screened, about 14,000 (4.5%) showed an effect of 50% or more. Effects have a minus sign here. Shown is part of a subset that was picked to be rich in strong results.
# Target: human ether-à-go-go-related gene (hERG) potassium channel (human, UniProt Q12809)
# Experiment: primary screen, population patch clamp on CHO cells stably expressing hERG; higher = less effect of the substance
# 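Further: peak tail current of the secondary pulse compared with the same well before compound.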
# human ether-à-go-go-related gene (hERG) potassium channel, sequence (Q12809 whole entry, looked up): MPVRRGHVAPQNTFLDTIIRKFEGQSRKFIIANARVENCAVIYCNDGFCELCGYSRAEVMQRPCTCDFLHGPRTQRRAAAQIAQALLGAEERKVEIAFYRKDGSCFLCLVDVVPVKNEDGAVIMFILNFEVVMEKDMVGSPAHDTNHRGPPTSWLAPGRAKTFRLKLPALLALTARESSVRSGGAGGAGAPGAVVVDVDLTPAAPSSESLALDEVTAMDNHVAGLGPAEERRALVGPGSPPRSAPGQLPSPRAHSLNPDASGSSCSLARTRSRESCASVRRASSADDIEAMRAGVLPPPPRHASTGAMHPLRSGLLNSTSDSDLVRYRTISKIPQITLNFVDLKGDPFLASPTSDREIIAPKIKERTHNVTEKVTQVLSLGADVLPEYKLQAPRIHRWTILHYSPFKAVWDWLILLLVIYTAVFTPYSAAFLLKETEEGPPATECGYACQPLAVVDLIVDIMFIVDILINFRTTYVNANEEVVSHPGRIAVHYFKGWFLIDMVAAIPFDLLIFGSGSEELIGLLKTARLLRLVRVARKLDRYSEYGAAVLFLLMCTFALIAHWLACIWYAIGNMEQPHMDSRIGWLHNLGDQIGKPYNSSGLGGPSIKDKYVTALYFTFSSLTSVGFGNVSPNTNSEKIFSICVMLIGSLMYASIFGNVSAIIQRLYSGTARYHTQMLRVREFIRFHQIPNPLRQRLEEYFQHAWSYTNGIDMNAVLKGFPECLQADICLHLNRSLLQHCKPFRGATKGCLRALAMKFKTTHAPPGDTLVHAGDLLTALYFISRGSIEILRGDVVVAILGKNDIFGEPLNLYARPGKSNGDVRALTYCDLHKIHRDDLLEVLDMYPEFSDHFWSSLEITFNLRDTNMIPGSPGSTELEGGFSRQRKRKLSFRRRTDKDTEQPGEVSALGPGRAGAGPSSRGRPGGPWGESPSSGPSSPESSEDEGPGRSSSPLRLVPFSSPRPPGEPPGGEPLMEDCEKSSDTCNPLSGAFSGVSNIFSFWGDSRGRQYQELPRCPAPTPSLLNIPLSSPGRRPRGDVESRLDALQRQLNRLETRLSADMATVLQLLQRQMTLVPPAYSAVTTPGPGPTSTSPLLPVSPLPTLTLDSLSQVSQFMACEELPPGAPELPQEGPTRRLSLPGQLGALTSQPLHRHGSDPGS
row,Structure (SMILES),"hERG current change (%, negative = inhibition) at 10uM"
1,COc1ccc(C(=O)NNC(=O)CN2CCC(n3nnc4cc(C)ccc43)CC2)cc1,-15%
2,O=C(Nc1ccc(O)cc1)C1CCCN1S(=O)(=O)c1ccc(F)cc1 (stereo not drawn),-1.44%
3,O=S(=O)(c1ccccc1)N1CCN=C1SCc1cccnc1,-12.1%
4,Nc1c2c(nc3ccn(Cc4ccccc4)c(=O)c13)CCC2,-66%
5,CCN(CC)CCNC(=S)Nc1ccc2nc(N3CCN(C)CC3)cc(C)c2c1,-1.04%
6,C=CCC1(CC=C)CCCN1C(=O)C1CCC(=O)N(CCc2ccc(OC)cc2)C1 (stereo not drawn),-18.6%
7,O=S(=O)(Nc1ccc(-c2ccc3nncn3n2)cc1)c1ccc(Cl)s1,-19.2%
8,Cc1ccccc1CN1CCc2cc([N+](=O)[O-])ccc21,19.1%
9,O=C(c1ccco1)N1CCN(C(=O)C2Cc3ccccc3CN2S(=O)(=O)c2ccc(F)cc2)CC1 (stereo not drawn),-70.6%
10,Cc1nnc(SCC(=O)Nc2ccc([N+](=O)[O-])cc2)n1CC1CCCO1 (stereo not drawn),-55.5%
11,CCC(C)(C)NC(=O)C(c1ccncc1)N(Cc1ccc(C)cc1)C(=O)c1csnn1 (stereo not drawn),-14.1%
12,O=C(COc1cccc2cccnc12)NNC(=S)Nc1ccccc1,-25.8%
13,O=C(CSc1nc2ccsc2c(=O)n1Cc1ccc(C(=O)O)cc1)NCc1ccco1,2.08%
14,COc1ccc(-c2nc(SCC(=O)N3CCOCC3)n[nH]2)cc1,-4.25%
15,CCOc1ccccc1NC(=O)Cn1c(=O)n(-c2ccccc2)c(=O)c2oc3ccccc3c21,-16.4%
16,Cc1ccc(-c2c(C#N)c(N)n(-c3ccccc3)c(=O)c2C#N)cc1,20.3%
17,COc1ccccc1/C=N/NC(=O)CC(=O)NCCc1ccccc1,12.1%
18,COc1cc(C(=O)Nc2nc3ccccc3[nH]2)ccc1OC(F)F,18%
19,COc1cc(N/C=C2\CC(=O)NC(C)=C2C#N)cc(OC)c1OC,19.6%
20,COc1ccc(C(=O)c2c3ccc([N+](=O)[O-])cc3[n+]([O-])n2CCCC(N)=O)cc1,-34.6%
21,Cc1cc(C)nc(N(C#N)Cc2ccccc2)n1,-4.34%
22,Cc1ccc(OCCC(=O)OCC(=O)Nc2ccc3[nH]c(=O)[nH]c3c2)cc1,-20.3%
23,COc1cccc(CN2CCN(Cc3ccc(OC)c(OC)c3)CC2CCO)c1 (stereo not drawn),-27.2%
24,O=C(O)c1cc(N/N=C/c2c[nH]c3ccccc23)ccc1Cl,10.3%

row,Structure (SMILES),"hERG current change (%, negative = inhibition) at 10uM"
1,CC1CCN(S(=O)(=O)c2cccc(C(=O)N3CCN(c4ccc(F)cc4)CC3)c2)CC1,-65.4%
2,CCOC(=O)N1CCC(NC(=O)c2ccc3c(Cl)c4c(nc3c2)CCCC4)CC1,-36.6%
3,O=C(C1=C[C@H](c2ccc(C(F)(F)F)cc2)C[C@H](OCCCCO)O1)N1CCN(Cc2ccccc2)CC1,-49.6%
4,CCOC(=O)CCNC(=O)N1CCCC(N(C)CCc2ccc(OC)c(OC)c2)C1 (stereo not drawn),-6.37%
5,Clc1ccc(-c2nc3ccncc3[nH]2)cc1,-17.3%
6,Cc1ccc(NC(=O)C2CCN(C(=O)[C@@H]3Cc4ccccc4CN3)CC2)cc1,-67.3%
7,COc1ccc(CC(=O)NNC(=O)CN(C)S(=O)(=O)c2ccc(Cl)cc2)cc1OC,0.252%
8,COC(=O)c1c(NC(=O)c2nc3nc(C)cc(C(F)F)n3n2)sc2c1CCC2,5.97%
9,CCOc1ccc(NC(=O)C(CC(=O)O)Cc2ccc(Br)cc2)cc1 (stereo not drawn),11.1%
10,COCCn1cc(C(=O)c2ccccc2OCC(=O)Nc2cc(C)on2)cc(C#N)c1=O,10.3%
11,O=C(O)C(=O)O.c1cc2c(cc1OCCNC1CCCC1)CCC2,0.00128%
12,O=C(C1CCN(c2ncnc3c2sc2cccc(F)c23)CC1)N1CCOCC1,-27.8%
13,CCOC(=O)c1ccc(P(=O)(c2ccccc2)c2ccccc2)cc1,-18.2%
14,Cc1ccc(C(=O)NCC(=O)OCc2nnc(-c3ccc([N+](=O)[O-])cc3)o2)s1,-67.3%
15,O=C(Nc1cccc(Cl)c1)N(CCCN1CCOCC1)Cc1ccccc1F,-64.5%
16,OC(COc1ccc(-c2ccccc2)cc1)CN1CCOCC1 (stereo not drawn),-19.7%
17,c1csc(CNc2ncnc3sccc23)c1,-20.3%
18,CCC(=O)NC(=S)Nc1ccc(NC(=O)COc2ccc(Cl)cc2Cl)cc1,10.7%
19,CC1=C/C(=C\C=C(C#N)C#N)N(C)c2ccccc21,9.34%
20,Cc1ccc(C(=O)N/C(=C/c2cccs2)C(=O)NCc2ccco2)cc1,-15.8%
21,COc1ccc(NC(=S)N(CCCN2CCOCC2)Cc2cn(C)c3ccccc23)cc1,-16.8%
22,CCN1/C(=C\C=C(C(C)=O)C(C)=O)Sc2ccccc21,-2.64%
23,Cc1nc(Nc2ccc(C(=O)O)cc2)sc1-c1ccccc1,-76.5%
24,O=C(NCC1CCCN(C(=O)c2cccc(C(F)(F)F)c2)C1)c1ccc(F)cc1 (stereo not drawn),-8.13%

row,Structure (SMILES),"hERG current change (%, negative = inhibition) at 10uM"
1,COc1ccc(-c2cc(C(=O)Nc3cc(C)on3)no2)cc1,19.9%
2,CCc1ccc2[nH]c(=O)c(C(c3nnnn3CCOC)N3CCN(c4ccccc4)CC3)cc2c1 (stereo not drawn),-11.6%
3,O=C(c1ccco1)N1CCN(c2ccc(F)cc2)CC1,-0.235%
4,CCOC(=O)C1CCN(C(=O)C2CCN(C(=O)c3ccc([N+](=O)[O-])cc3)CC2)CC1,-69.3%
5,CCN(CC)C(=O)COc1ccc(Br)cc1Cl,-11.8%
6,CC(=O)N1CCOc2ccc(S(=O)(=O)NCCc3ccc(S(N)(=O)=O)cc3)cc21,12.2%
7,CCN(CC)S(=O)(=O)c1ccc(OC)c(NS(=O)(=O)c2ccc(F)cc2)c1,-10.5%
8,O=C1CN(C(=O)/C=C/c2cccc(Cl)c2)c2ccccc2N1,-21.4%
9,CCOC(=O)CC(=O)CSc1nc2nc(C)cc(C)n2n1,8.34%
10,O=C(Nc1ccccc1N1CCOCC1)c1ccc([N+](=O)[O-])o1,-17.9%
11,Cc1cc(O)c(N)c(C)c1Cl.Cl,-4.7%
12,CCCCNc1nc(CC)c2c(c1C#N)CCCC2,8.24%
13,O=C(OCC(=O)N1CCCCCC1)c1cnc(Cl)c(Cl)c1,-2.83%
14,CC1(C)CNc2cc([N+](=O)[O-])ccc2S1,6.88%
15,N#Cc1cccc(NC(=O)CSc2nnc(C3CC3)n2C2CC2)c1,-52.4%
16,CCc1ccc(NC(=O)c2cccc(NC3=NC4CS(=O)(=O)CC4S3)c2)cc1 (stereo not drawn),18%
17,CCN(CCn1cccn1)C(=O)c1cc(COc2ccc(F)cc2Cl)on1,-15.4%
18,CCOC(=O)C1(Cc2ccc(OC)cc2)CCN(C(=O)c2csc(C)n2)CC1,2.99%
19,C/C(=N/NS(=O)(=O)c1cc(C)ccc1C)c1ccncc1,11%
20,CC(CN1CCC(n2nccc2NC(=O)C2CCCC2)CC1)c1ccccc1 (stereo not drawn),-24%
21,COCCCNC(=O)CCc1c(C)nc2c(c(C)nn2-c2ccc(C)cc2)c1C,-7.71%
22,Cc1cc([N+](=O)[O-])nn1CC(=O)N(C)C1CCCCC1,-18.6%
23,Clc1ccc(-c2ncc3ccccn23)cc1,-4.95%
24,CC(C)(O[C@@H]1O[C@H](CO)[C@@H](O)[C@H](O)[C@H]1O)[C@@H]1CC=C(C(=O)O)CC1,15.5%

row,Structure (SMILES),"hERG current change (%, negative = inhibition) at 10uM"
1,O=C(Nc1ccc(F)cc1)c1cccc(C(=O)Nc2ccc(F)cc2)c1,-28.4%
2,Cc1cc(-c2ccccc2)n(-c2ccc(C(=O)N3CCN(c4ncccn4)CC3)cc2)n1,-56.4%
3,CCc1c(C)nc2ncnn2c1N1CCCC(C(=O)Nc2ccc(NC(C)=O)cc2)C1 (stereo not drawn),14.2%
4,Cc1cc(C(=O)N2CCN(C(=O)c3ccco3)CC2)ccc1[N+](=O)[O-],-64.7%
5,CCN1CCN(c2ccc(NC(=O)c3cccc(F)c3)cc2Cl)CC1,-75.2%
6,CCC1CCCCN1CCCNC(=O)c1ccc(N2CCOCC2)c(NS(=O)(=O)c2ccc(OC)cc2)c1 (stereo not drawn),-57.6%
7,Cc1ccc(OCC(=O)N2CCN(C(=O)c3ccco3)CC2)cc1,-37.7%
8,Cc1cc2c(c(=O)n1Cc1ccccn1)C(c1ccc3c(c1)OCO3)C(C#N)=C(N)O2 (stereo not drawn),-0.622%
9,CCOc1ccc2nc(SCC(=O)NCc3ccccc3)[nH]c2c1,2.63%
10,O=S(=O)(c1ccccc1)c1nc(-c2cccs2)oc1NCCCn1ccnc1,-75.1%
11,CCCC[n+]1ccn(C2=C([O-])c3ccccc3C(=O)/C2=N\S(=O)(=O)c2ccc(Br)cc2)c1,-20.7%
12,O=C(O)c1ccccc1C(=O)N1N=C(c2ccccc2)CC1c1ccccc1O (stereo not drawn),6.81%
13,CCc1ccccc1N(C(=O)Cn1nnc2ccccc21)C(C(=O)NCCOC)c1ccco1 (stereo not drawn),-7.99%
14,COC(CN1CCc2c(C)nc3c(C#N)cnn3c21)OC,5.84%
15,COc1cc(-c2nc3cccc(C)n3c2NCC2CCCO2)ccc1O (stereo not drawn),-51.4%
16,Cc1ccc(CN2CCN(Cc3cccc4c3OCO4)CC2CCO)cc1 (stereo not drawn),-51.2%
17,Cc1cccc(N2CCN(C(=O)Cc3cn(C)c4ccccc34)CC2)c1C,-7.32%
18,CC(C)Cc1nnc(NC(=O)CCC(=O)N2CCC3(CC2)OCCO3)s1,12.3%
19,COc1ccc(C(CNC(=O)c2ccc(OC)c(S(=O)(=O)N3CCCC3)c2)N2CCCC2)cc1 (stereo not drawn),9.12%
20,Cc1ccccc1OCC(=O)NCC(c1ccco1)N1CCCCC1 (stereo not drawn),-31.4%
21,COc1ccc(-c2coc3cc(OC)cc(O)c3c2=O)cc1,24.5%
22,CC(C)(C)OC(=O)NC(Cc1ccccc1)C(=O)O (stereo not drawn),-50.5%
23,CCC1(CCCC(=O)c2ccc(F)cc2)C(=O)NC(=S)NC1=O,-3.66%
24,COc1ccccc1CN(C)C(=O)C(c1ccccc1)c1ccccc1,-2.32%

# Reference: publication PMC4336329 (PLoS ONE, 2015)
